In PubChem BioAssay:
Active and inactive are the calls of the source. Unless noted, no rule for the calls is given here.

Legend:
[1] = compounds binding Alexa647 anti-His antibody – biochemical, small-molecule microarray, 635 nm fluorescence, artefact control for SMM control protein annotation, primary screen (AID 1128); conditions: higher = more signal;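 also: score merges feature fluorescence with signal-to-noise for each printed compound spot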
[2] = test system: Human papillomavirus type 1a E7 protein (residues 1-88); assay: HPV1a E7 small-molecule binders, primary screen, biochemical, small-molecule microarray, residues 1-88, 635 nm (AID 1129); conditions: small-molecule microarray binding, fluorescence 635 nm; higher = more signal
[3] = biological target: Focal adhesion kinase 1 (Homo sapiens) (UniProt Q05397); assay: PTK2 protein binding on printed compound slides – biochemical, small-molecule microarray, 635/667 nm fluorescence, BSA, DTT, primary screen (AID 1130); conditions: 635 nm fluorescence, higher = more signal;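 also: composite of spot emission at 667 nm and signal to noise over triplicate slides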
[4] = test system: Fibrinogen (Alexa647-labelled); assay: Alexa647-fibrinogen binding to printed small molecules – biochemical, small-molecule microarray, 635/667 nm fluorescence, artefact control for SMM control-protein annotation, profiling panel (AID 1131); conditions: fibrinogen-A647 binding fluorescence, higher = more signal;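 also: z-score merges 667 nm fluorescence with per-spot signal-to-noise over triplicate slides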
[5] = biological target: Follistatin (Homo sapiens) (UniProt P19883); assay: FST protein binding to printed compounds – biochemical, small-molecule microarray, 635/667 nm fluorescence, primary screen (AID 1132); conditions: 635 nm fluorescence, higher = more signal
[6] = biological target: Fibroblast growth factor 2 (Homo sapiens) (UniProt P09038); assay: basic fibroblast growth factor binding to printed compounds – biochemical, small-molecule microarray, 635/667 nm fluorescence, primary screen (AID 1133); conditions: FGF2, fluorescence 635/667, higher = more signal
[7] = JC-1 mitochondrial potential readout, lung cancer cells – cell-based, A549, JC-1 fluorescence, basal, 24 h, 100 nL, profiling panel (AID 1138); conditions: higher = more signal;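 also: A549 lung adenocarcinoma cells under basal conditions with no added stimulus; test concentration not given here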
Lefty1 = Lefty1 protein binding to printed compounds – biochemical, small-molecule microarray, 635/667 nm fluorescence, primary screen (AID 1139); conditions: fluorescence 635/667, higher = more signal
[8] = test system: wheat germ agglutinin (Triticum aestivum), Alexa647-labelled; assay: Alexa647-WGA lectin binding to printed small molecules – biochemical, small-molecule microarray, 635/667 nm fluorescence, artefact control for SMM control-protein annotation, profiling panel (AID 1140); conditions: WGA-A647 binding, 635 nm fluorescence, higher = more signal;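 also: score merges 667 nm feature emission with signal to noise over triplicate slides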
[9] = biological target: Luciferin 4-monooxygenase (Photinus pyralis) (UniProt P08659); assay: inhibition of purified Photinus pyralis luciferase – biochemical, luminescence, purified enzyme, 2006 set, primary screen (AID 1141); conditions: purified firefly luciferase, SteadyGlo luminescence, 30 min; higher = more signal, called active from +8 up or from −8 down;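 also: cell-free assay with purified firefly luciferase at 100 ng per well in PBS; test concentration not given here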
[10] = test system: Wnt5a (protein binding on small-molecule microarray); assay: small molecules binding Wnt5a protein – biophysical, small-molecule microarray, 635/667 nm fluorescence, primary screen (AID 1142); conditions: 635 nm fluorescence, higher = more signal;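 also: fluorescence read at 667 nm with signal to noise per printed feature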
[11] = ATP-based viability of Huh7 replicon cells – cell-based, CellTiter-Glo luminescence, basal, 48 h, cytotoxicity control for HCV replication inhibitor project, primary screen (AID 1143); conditions: higher = more signal, called active from +8 up or from −8 down;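 also: Huh7 hepatoma cells carrying a hepatitis C replication reporter with no stimulus; test concentration not given here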
[12] = Pseudomonas biofilm growth suppression – PAO1 strain, BacTiter-Glo luminescence, LB-PBS, primary screen (AID 1144); conditions: P. aeruginosa PAO1 biofilm, 12 h, higher = more signal
[13] = basal CRE-LacZ reporter activity in PC12 – cell-based, unstimulated, primary screen (AID 1145); conditions: no forskolin, luminescence, 4.5 h, higher = more signal, called active from +8 up or from −8 down
[14] = forskolin-driven CRE-LacZ activity in PC12 – cell-based, CRE-LacZ reporter, forskolin-stimulated, primary screen (AID 1146); conditions: luminescence, 4.5 h, higher = more signal, called active from +8 up or from −8 down;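 also: PC12 cells with 6xCRE LacZ reporter stimulated by forskolin 10 µM; beta-galactosidase reporter signal reflecting CREB driven transcription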
[15] = biological target: Streptavidin (Streptomyces avidinii) (UniProt P22629); assay: compounds binding control protein streptavidin – biophysical, small-molecule microarray, 635/667 nm fluorescence, artefact control for SMM compound annotation, primary screen (AID 1147); conditions: higher = more signal;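 also: signal reflects streptavidin binding to arrayed compounds as a control protein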
[16] = probe aInhba binding on compound microarray – biochemical, small-molecule microarray, 635/667 nm fluorescence, primary screen (AID 1148); conditions: higher = more signal;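 also: score merges 667nm spot fluorescence with signal-to-noise for antibody binding to printed compounds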
Torsin-1A (Homo sapiens) [17] = biological target: Torsin-1A (Homo sapiens) (UniProt O14656); assay: TOR1A wild-type binding on microarray – cell lysate, small-molecule microarray, lysate, 635/667 nm, primary screen (AID 1149); conditions: COS7 hTOR1A-WT lysate, 635 nm fluorescence, higher = more signal
Torsin-1A (Homo sapiens) [18] = biological target: Torsin-1A (Homo sapiens) (UniProt O14656); assay: torsin A mutant lysate binding on microarrays – cell lysate, small-molecule microarray, COS7 lysate, 635/667 nm fluorescence, primary screen (AID 1150); conditions: COS7 hTOR1A mutant lysate, 635 nm fluorescence, higher = more signal;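 also: score pools 667 nm emission and signal to noise measuring lysate protein binding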
[19] = test system: Sonic hedgehog protein (Shh); assay: Sonic hedgehog microarray binding compounds – biochemical, small-molecule microarray, 635/667 nm fluorescence, primary screen (AID 1151); conditions: 635 nm fluorescence, higher = more signal;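 also: Shh protein binding to compounds spotted on small-molecule microarray slides; score combines spot fluorescence intensity with signal-to-noise across triplicate slides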

Chain of Luciferin 4-monooxygenase (Photinus pyralis) (P08659 whole entry, looked up): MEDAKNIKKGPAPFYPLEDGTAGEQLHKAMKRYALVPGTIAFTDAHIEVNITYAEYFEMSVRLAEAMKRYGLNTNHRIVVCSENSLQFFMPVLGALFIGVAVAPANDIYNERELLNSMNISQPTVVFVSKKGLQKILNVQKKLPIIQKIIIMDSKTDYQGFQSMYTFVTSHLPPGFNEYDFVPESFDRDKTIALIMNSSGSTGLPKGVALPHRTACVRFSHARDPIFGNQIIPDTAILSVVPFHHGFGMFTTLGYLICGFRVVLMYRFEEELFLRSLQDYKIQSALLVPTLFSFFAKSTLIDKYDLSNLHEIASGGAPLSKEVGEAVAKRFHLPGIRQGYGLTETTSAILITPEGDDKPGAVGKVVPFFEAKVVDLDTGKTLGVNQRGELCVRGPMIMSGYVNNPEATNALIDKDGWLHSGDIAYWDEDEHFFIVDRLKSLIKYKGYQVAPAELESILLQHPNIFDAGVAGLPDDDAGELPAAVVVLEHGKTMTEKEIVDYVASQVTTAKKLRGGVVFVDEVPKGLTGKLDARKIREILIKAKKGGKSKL
Chain of Torsin-1A (Homo sapiens) (O14656 whole entry, looked up): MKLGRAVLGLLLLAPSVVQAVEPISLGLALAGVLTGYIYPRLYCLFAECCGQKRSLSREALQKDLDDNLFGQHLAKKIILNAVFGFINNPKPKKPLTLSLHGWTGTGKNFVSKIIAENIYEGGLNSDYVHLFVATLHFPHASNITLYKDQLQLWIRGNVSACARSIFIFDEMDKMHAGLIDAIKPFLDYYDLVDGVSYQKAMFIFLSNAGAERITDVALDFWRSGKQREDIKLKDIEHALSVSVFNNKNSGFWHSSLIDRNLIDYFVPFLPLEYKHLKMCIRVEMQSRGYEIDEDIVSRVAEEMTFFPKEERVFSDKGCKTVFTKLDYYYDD
Chain of Fibroblast growth factor 2 (Homo sapiens) (P09038 whole entry, looked up): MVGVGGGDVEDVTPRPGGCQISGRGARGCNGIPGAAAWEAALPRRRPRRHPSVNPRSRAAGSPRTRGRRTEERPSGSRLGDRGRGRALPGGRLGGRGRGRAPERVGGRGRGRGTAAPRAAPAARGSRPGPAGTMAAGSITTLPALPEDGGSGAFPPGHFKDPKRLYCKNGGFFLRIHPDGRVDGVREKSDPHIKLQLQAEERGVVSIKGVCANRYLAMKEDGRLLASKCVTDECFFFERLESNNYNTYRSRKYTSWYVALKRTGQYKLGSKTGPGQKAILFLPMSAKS
Chain of Follistatin (Homo sapiens) (P19883 whole entry, looked up): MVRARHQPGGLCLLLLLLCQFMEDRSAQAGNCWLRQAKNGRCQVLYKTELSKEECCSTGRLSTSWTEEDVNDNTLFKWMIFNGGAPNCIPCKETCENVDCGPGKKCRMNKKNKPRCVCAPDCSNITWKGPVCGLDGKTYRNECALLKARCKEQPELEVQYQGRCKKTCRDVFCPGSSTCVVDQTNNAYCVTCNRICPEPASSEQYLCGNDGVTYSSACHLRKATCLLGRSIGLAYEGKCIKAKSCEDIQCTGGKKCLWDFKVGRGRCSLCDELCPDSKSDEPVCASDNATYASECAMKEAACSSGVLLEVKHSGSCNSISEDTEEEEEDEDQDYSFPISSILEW
Chain of Streptavidin (Streptomyces avidinii) (P22629 whole entry, looked up): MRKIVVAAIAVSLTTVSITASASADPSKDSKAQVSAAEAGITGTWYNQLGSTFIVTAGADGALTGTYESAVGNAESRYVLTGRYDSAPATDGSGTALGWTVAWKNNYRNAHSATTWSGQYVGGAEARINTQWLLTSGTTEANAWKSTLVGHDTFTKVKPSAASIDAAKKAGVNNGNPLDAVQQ
Chain of Focal adhesion kinase 1 (Homo sapiens) (Q05397 whole entry, looked up): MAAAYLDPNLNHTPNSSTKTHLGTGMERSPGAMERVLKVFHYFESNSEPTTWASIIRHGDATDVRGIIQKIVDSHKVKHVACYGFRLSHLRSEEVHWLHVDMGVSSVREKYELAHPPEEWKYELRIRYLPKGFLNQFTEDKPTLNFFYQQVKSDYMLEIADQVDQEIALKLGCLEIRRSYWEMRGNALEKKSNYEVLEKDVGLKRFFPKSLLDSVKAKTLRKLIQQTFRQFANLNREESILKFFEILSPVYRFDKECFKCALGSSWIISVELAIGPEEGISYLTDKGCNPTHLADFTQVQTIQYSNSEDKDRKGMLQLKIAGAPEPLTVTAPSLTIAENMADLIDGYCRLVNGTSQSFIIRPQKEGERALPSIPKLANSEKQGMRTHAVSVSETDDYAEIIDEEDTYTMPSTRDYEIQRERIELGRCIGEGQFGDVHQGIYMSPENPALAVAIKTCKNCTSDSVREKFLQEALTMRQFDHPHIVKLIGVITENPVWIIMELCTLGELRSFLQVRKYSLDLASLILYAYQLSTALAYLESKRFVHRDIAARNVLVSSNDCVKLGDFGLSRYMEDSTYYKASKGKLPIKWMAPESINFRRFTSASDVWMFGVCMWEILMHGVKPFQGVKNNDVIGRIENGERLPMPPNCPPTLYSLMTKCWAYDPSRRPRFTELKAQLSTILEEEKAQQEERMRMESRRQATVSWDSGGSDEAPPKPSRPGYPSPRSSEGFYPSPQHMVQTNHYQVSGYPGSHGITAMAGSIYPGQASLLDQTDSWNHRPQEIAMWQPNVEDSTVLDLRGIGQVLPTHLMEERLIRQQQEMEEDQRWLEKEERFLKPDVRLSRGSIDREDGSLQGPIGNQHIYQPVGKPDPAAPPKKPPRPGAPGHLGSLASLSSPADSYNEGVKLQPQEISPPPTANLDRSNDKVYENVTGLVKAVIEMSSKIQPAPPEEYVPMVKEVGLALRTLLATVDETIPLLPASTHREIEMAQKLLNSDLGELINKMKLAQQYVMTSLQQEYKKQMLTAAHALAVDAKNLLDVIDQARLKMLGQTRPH

| Structure (SMILES) | composite z-score [1] | composite z-score [2] | composite z-score [3] | composite z-score [4] | composite z-score [5] | composite z-score [6] | z-score [7] | composite z-score (Lefty1) | composite z-score [8] | z-score [9] | composite z-score [10] | z-score [11] | z-score [12] | z-score [13] | z-score [14] | composite z-score [15] | composite z-score [16] | composite z-score (Torsin-1A (Homo sapiens) [17]) | composite z-score (Torsin-1A (Homo sapiens) [18]) | composite z-score [19] |
| --- | --- | --- | --- | --- | --- | --- | --- | --- | --- | --- | --- | --- | --- | --- | --- | --- | --- | --- | --- | --- |
| O=C(N1CCCCC1)[C@]1(Cc2ccccc2)N=C(c2ccc(OCCCO)cc2)O[C@@H]1c1ccccc1 | 2.63 | 1.19 | 0.534 | 0.632 | 0.301 | 0.042 | -1.62 | -0.506 | 0.99 | -0.265 (inactive) | 0.33 | -6.07 (inactive) | -0.759 (inactive) | 0.558 (inactive) | 0.182 (inactive) | 0.997 | 0.0074 | 1.03 | 0.0081 | -0.412 |
| COC(=O)[C@@]1(Cc2ccc(OC)cc2)[C@H]2c3cc(C(=O)N4CCCC4)n(Cc4ccc(O)c(OC)c4)c3C[C@H]2CN1C(=O)c1ccccc1 | 2.89 | 0.926 | 0.264 | 0.724 | 0.379 | -0.1 | 1.44 | -0.304 | 1.11 | 1.62 (inactive) | 1.22 | -1.28 (inactive) | -0.117 (inactive) | 0.962 (inactive) | 0.549 (inactive) | 2.18 | 1.21 | -0.208 | 0.669 | -0.466 |
| O=C(OCc1ccccc1)C1=CCC2c3[nH]c4ccccc4c3C(=O)C1N2S(=O)(=O)c1ccccc1[N+](=O)[O-] (stereo not given) | 1.28 | 1.26 | -0.134 | 0.906 | 1.11 | 0.491 | -2.71 | 0.5 | 0.743 | 0.895 (inactive) | 0.794 | -1.26 (inactive) | -0.00859 (inactive) | -0.0137 (inactive) | -0.451 (inactive) | 0.745 | 0.11 | 0.498 | 0.497 | 0.488 |
| C=CCN1C(=O)[C@]2(O[C@H](CCn3cc([C@H](O)c4ccccc4)nn3)[C@@H]([Si](C)(C)c3ccc(OC)cc3)[C@@H]2C)c2cc(N3CCC3=O)ccc21 | 0.211 | 1.16 | 0.309 | -0.713 | 1.28 | 0.792 | 1.37 | 1.2 | 0.386 | 0.114 (inactive) | 0.979 | -4.37 (inactive) | -0.549 (inactive) | 2.37 (inactive) | -0.229 (inactive) | -0.0806 | 0.481 | 0.279 | 0.398 | 2.08 |
| O=C1[C@@]23C=C(Br)[C@H](C[C@@H]2CCOC3)[C@@]12CO2 | 0.477 | 0.235 | -0.176 | 0.332 | 0.327 | 0.469 | 1.23 | 0.406 | 0.128 | -0.54 (inactive) | -0.0248 | 0.35 (inactive) | 0.725 (inactive) | 0.221 (inactive) | 0.767 (inactive) | 0.365 | 0.0792 | 0.441 | 0.219 | 0.534 |
| CC(C)OC(=O)C=C1C[C@@H](c2ccccn2)O[C@@H](c2ccccn2)O1 | 0.772 | -0.0007 | -0.19 | 0.0108 | 1.34 | 0.935 | 0.0752 | 1.53 | 0.372 | 0.633 (inactive) | 0.144 | -0.891 (inactive) | 0.589 (inactive) | -0.0137 (inactive) | -0.322 (inactive) | 0.546 | -0.0001 | 0.0581 | 0.0457 | 1.7 |
| COCCOC(=O)N1C(=O)[C@@]2(c3cc(C#Cc4ccc(OC)cc4)ccc31)[C@H](c1ccccc1OCCO)N1[C@H](c3ccccc3)[C@H](c3ccccc3)OC(=O)[C@H]1[C@@H]2C(=O)NC[C@H](O)c1ccccc1 | 0.992 | 1.24 | 0.824 | 0.782 | 1.33 | 1.6 | -0.922 | 1.16 | 0.889 | 0.385 (inactive) | 0.609 | -3.23 (inactive) | -0.436 (inactive) | -0.602 (inactive) | -0.0611 (inactive) | 0.115 | 0.143 | 0.175 | 0.525 | 2.21 |
| CCOC(=O)C[C@H]1[C@H](OC(=O)c2ccc(-c3ccccc3)cc2)[C@@H](NC(=O)Cc2ccc(OC)cc2)c2cc(OCCCO)ccc2N1C(=O)c1ccccc1 | 0.0013 | -0.483 | 0.0865 | 0.44 | 0.349 | 0.0164 | 0.188 | 0.299 | 0.241 | 0.785 (inactive) | 0.118 | -1.02 (inactive) | 0.338 (inactive) | -0.505 (inactive) | -0.15 (inactive) | -0.0322 | -0.0645 | -0.36 | 0.023 | 0.265 |
| C=C(COC)C(=O)CC[C@@H](OC(C)=O)c1ccc(CO)o1 | -0.555 | -0.724 | -0.285 | 0.966 | 1.33 | 1.32 | -0.57 | 1.73 | 0.397 | -1.15 (inactive) | 0.111 | 0.622 (inactive) | -0.238 (inactive) | 0.363 (inactive) | 0.283 (inactive) | -0.374 | 0.138 | 0.463 | 1.06 | 2.14 |
